Screening results as filed in PubChem BioAssay.
Giardia killer – kills Giardia lamblia. hit rate 0.15% among 340,000. AID 540267. activity change, % at 7.66 µM, hits read low. Giardia lamblia trophozoite viability; in the data active = activity change below about -80%; inconclusive = between about -30% and that limit;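 also: parasites exposed to compound for two days anaerobically before the ATP read; % is scaled to controls: 0 for no effect and ±100 for the full control effect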
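Giardia lamblia trophozoites (100 cells/well) were incubated with compounds for 48 h at 37 deg C under anaerobic conditions. Viability was read as ATP content by one-step luminescence after 15-30 min at room temperature.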
MCF10A rereplic – induces DNA re-replication in MCF 10a normal breast cells. hit rate 2.9% among 350,000. AID 624296. Potency, µM (doses to about 46.1 µM), without a hit: at the highest dose activity, positive = re-replication, actives largely listed as activators. MCF 10A DNA re-replication, Hoechst nuclear intensity, 48 h; also: potency is read from the fitted curve at half-maximal effect; % of control where 0% means no effect; nearly all actives have a fitted effect of over 50% in size
BCR signal inh – inhibitors of chronic active B-cell receptor signaling. ABC-DLBCL IkBa-CBG/CBR reporter, luminescence ratio, 4 h. Potency, µM (top dose mostly 46.1 µM), for inactives: at the top dose activity change, negative = inhibition, hits mostly inhibitors. hit rate 0.05% among 340,000. AID 493014; active = well fitted inhibition curve with a large enough effect in the signal ratio, with a control signal flat, not every such curve was filed as active; inconclusive = small, poorly fitted or top-dose-only effect, or effect the other way, or a change in a side signal; the % refers to the signal ratio;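 also: potency is read from the fitted curve at half-maximal effect; plate controls were basal doxycycline-induced cells for no effect and cells given 10 µM MG132 for full effect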
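Doxycycline induced both beetle luciferases in TMD8 lymphoma cells; IKK-driven degradation limits the IkappaBalpha-fused green signal, while red luminescence normalises for cell number and nonspecific effects. Compounds tested up to 46 uM, 4 hrs.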
VP16 counter – Gal4-VP16 reporter inhibition counter-screen | AID 2546 | hit rate 3.5% among 310,000 | Drosophila S2 Gal4-VP16 UAS-luciferase, luminescence, 20 h | Potency, µM (doses to about 53.6 µM), without a hit: top-dose activity, negative = inhibition, hits mostly inhibitors;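 also: Gal4-VP16 expression switched on by copper sulfate through the metallothionein promoter; potency is read from the fitted curve at half-maximal effect; % is scaled to controls: 0 for no effect and ±100 for the full control effect; nearly all actives have a fitted effect of over 50% in size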
SW480 rerep – inducers of DNA re-replication in SW480 colon cancer cells. SW480 DNA re-replication, Hoechst DNA content imaging, 48 h. Potency, µM (titrated, usually from 46.1 µM), for the others: top-dose re-replication activation, usual class: activators. hit rate 1.8% among 340,000; also: potency is read from the fitted curve at half-maximal effect; % of control where 0% means no effect; nearly all actives have a fitted effect of over 55% in size
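Compounds, transferred as 23 nL by pin tool, were incubated with cells for 48 hr; DNA content per nucleus was then quantified by Hoechst staining and fluorescence plate imaging.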
RORgamma inh – ROR gamma (mouse) transcription inhibition; Drosophila S2 Gal4-RORgamma UAS-luciferase reporter, 20 h; Potency, µM (series often up to 53.6 µM), for the others: at the top dose activity change, negative = inhibition, actives largely listed as inhibitors; hit rate 5.4% among 310,000; AID 2551; also: potency is read from the fitted curve at half-maximal effect; % is scaled to controls: 0 for no effect and ±100 for the full control effect; nearly all actives have a fitted effect of over 60% in size
Target sequence (P51450 whole entry, looked up, the tested form may be a part): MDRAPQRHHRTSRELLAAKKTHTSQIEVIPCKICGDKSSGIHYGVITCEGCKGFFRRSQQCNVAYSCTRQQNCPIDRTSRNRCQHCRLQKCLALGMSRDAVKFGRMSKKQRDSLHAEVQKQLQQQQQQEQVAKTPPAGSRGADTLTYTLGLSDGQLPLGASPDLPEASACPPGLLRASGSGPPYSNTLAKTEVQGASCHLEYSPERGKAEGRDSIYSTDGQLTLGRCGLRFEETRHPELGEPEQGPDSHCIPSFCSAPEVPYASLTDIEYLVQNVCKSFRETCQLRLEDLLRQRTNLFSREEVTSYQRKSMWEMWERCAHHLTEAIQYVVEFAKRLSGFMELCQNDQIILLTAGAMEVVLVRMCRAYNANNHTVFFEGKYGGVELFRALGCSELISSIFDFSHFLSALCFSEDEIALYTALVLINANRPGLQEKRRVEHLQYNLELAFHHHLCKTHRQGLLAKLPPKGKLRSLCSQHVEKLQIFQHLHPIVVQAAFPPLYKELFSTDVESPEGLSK
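ROR gamma transcriptional activity was tracked as Gal4-UAS luciferase output in stably transfected Drosophila Schneider cells, with compound added 1 hr before 700 uM copper sulfate induction and a 20 hr ambient-temperature incubation.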
Numbers without * were called inactive; u = inconclusive; x = no result shown; [ ] = remark or other dose. Rows were chosen to be rich in hits. Some 8.3% of all compounds tested hit in one or more screens of this group. Unless noted, calls follow the shape of the dose curve; as a rule, active = well fitted curve in the direction sought with a large enough effect; inconclusive = small, poorly fitted or top-dose-only effect, or another doubt; inactive = no such curve, though single readings can be large; an effect the other way counts as inactive or inconclusive.

SMILES	Giardia killer	MCF10A rereplic	BCR signal inh	VP16 counter	SW480 rerep	RORgamma inh
Cn1/c(=N/NC(=O)c2cccc(OC(F)F)c2)sc2ccccc21	-14	-2%	-8%	14µM*	-2%	10µM*
Cc1c(C=O)c(C=O)c(C)n1Cc1ccccc1	18	10µM*	u	-10%	u	-38%
COc1cc(Cl)c(C)cc1NC(=S)NN	-18	u	u	u	-2%	2.5µM*
COc1cc(/C=N/Nc2nncn2N)ccc1OCc1c(C)no[n+]1[O-]	-10	18µM*	u	u	1%	u
CC1C(=O)C(C)C(c2cc(Br)ccc2O)NC1c1cc(Br)ccc1O (stereo not drawn)	-9	23µM*	x	x	u	x
O=C(CCNS(=O)(=O)c1ccccc1C(F)(F)F)NCCCN1CCOCC1	-8	8%	0%	x	1%	x
COC(=O)c1cc(C(=O)Nc2nc3ccccc3[nH]2)cc([N+](=O)[O-])c1	-7	1%	u	-24%	3%	1.4µM*
CCN(CC)c1ccc(/C=N/NC(=O)c2cc(C)nc3ccccc23)cc1	-23	u	u	u	3%[9.22 µM]	11µM*
Cc1ccc(S(=O)(=O)N/N=C/c2ccc(O)c(O)c2)cc1[N+](=O)[O-]	9	-1%	0%	1%	21µM*	-29%
Cc1cc(NC(=O)c2cc(-c3ccco3)on2)n(-c2ccccc2)n1	2	u	12%	-4%	-10%	7.9µM*
NNC(=O)c1nn(-c2ccc(Cl)cc2)cc1O	-9	7%	6%	-10%	21µM*	-31%
CNC(=S)N/N=C/c1cn(CCOc2ccc(OC)cc2)c2ccccc12	5	u	u	3.2µM*	6%	2.2µM*
Cc1cccc(-n2nc3c(c2NC(=O)C2CC2)CS(=O)(=O)C3)c1C	-27	18%	-10%	-6%	-3%	4%
C/C(=N\Nc1nc2ccccc2s1)c1cccs1	-26	u	u	3.5µM*	u	0.71µM*
CCCOc1ccc(C(=O)NNC(=S)NC(=O)c2ccccc2)cc1	-10	6%	u	u	u	10µM*
CCOC(=O)c1csc(N/N=C2\CCCc3ccccc32)n1	-2	u	u	-27%	19%	u
CCCc1cc(C(=O)NNC(=S)NCC)c2ccccc2n1	-7	0%	3%	u	x	-40%
O=S(=O)(Nc1cccc(-c2ccc(N3CCCCCC3)nn2)c1)c1cccc(F)c1	14	-2%	10%	u	0%	6%
COc1ccc(OC)c(NC(=S)N(CCc2c(C)[nH]c3ccccc23)Cc2cccs2)c1	-18	1%	-4%	8%	u	8.9µM*
Cc1ccccc1-c1cc(C(=O)NCc2cccc(Br)c2)n(CC2CC(c3cccnc3)=NO2)n1 (stereo not drawn)	-2	u	u	x	1%	x
Cc1cc(C)n(-c2ccc(C(=O)OCC(=O)NCc3ccc(F)cc3)cc2)n1	2	-1%	11%	-3%	-11%	-10%
Cc1cnc(C(=O)Nc2nccs2)cn1	u	-3%	u	11µM*	0%	3.5µM*
COc1ccc(CNC(=O)C2CCN(c3cc(C(=O)Nc4cccc(OC)c4)ccn3)CC2)cc1	-29	u	0%	-9%	-6%	8%
Cc1ccc(Cl)cc1NC(=O)CON=C(N)c1ccccc1	19	24%	-13%	x	-608%	x
CCc1ccc(CCC(=O)Nc2ccc(Br)cc2)o1	15	11%	u	-1%	u	-29%[1.91 µM]
SMILES	Giardia killer	MCF10A rereplic	BCR signal inh	VP16 counter	SW480 rerep	RORgamma inh
COc1ccc(S(=O)(=O)NCC2CCCN(Cc3ccccc3Cl)C2)cc1 (stereo not drawn)	12	23µM*	-9%	-14%	-1%	6%
CCOc1ccc(-c2nc(CSCC(=O)NCc3ccco3)c(C)o2)cc1	5	-3%	19%	25µM*	-3%	-38%
COc1ccc(C(CNC(=O)C2CC(=O)N(Cc3ccccc3)C2)N2CCCC2)cc1 (stereo not drawn)	10	3%	1%	x	2%	x
Cc1cc(C)c(C)c(S(=O)(=O)N2CCN(c3ccc(O)cc3)CC2)c1C	-8	u	-6%	0%	17%	-1%
CCC(=O)Nc1cccc(NC(=S)NC(=O)c2cc3ccccc3o2)c1	-20	u	u	11%	2%	-33%
CCOC(=O)NN=C1CCC(c2ccccc2)CC1 (stereo not drawn)	-4	u	0%	9%	-8%	1%
Cn1c(N)c(C(=O)COC(=O)[C@@H]2CCCN2S(=O)(=O)c2ccc(Cl)cc2)c(=O)n(C)c1=O	-8	-1%	1%	-1%	-44%	-16%
CCCN1CCCc2cc(CN(CCCN3CCOCC3)C(=O)Nc3ccc(CC)cc3)ccc21	x	x	2%	x	x	x
O=C(NC(=S)N1CCN(C/C=C/c2ccccc2)CC1)c1cccnc1	13	3%	u	0.89µM*	-7%	0.4µM*
CC1CCN(C(=S)Nc2ccc(F)cc2)CC1	88	u	4%	u	-4%	u
N#Cc1ccc(CN2CCCC3(CCNCC3)C2)cc1	x	x	x	12%	x	-8%
O=C(Nc1nc2cc3c(cc2s1)OCCO3)c1ccc([N+](=O)[O-])o1	-89*	5.2µM*	u	u	1.5µM*	-45%
Cc1cc(OC(C)C(=O)Nc2cccnc2)ccc1Cl (stereo not drawn)	-11	-1%	4%	-11%	-5%	22%
CCCn1c(C(C)Nc2nc(-c3ccc(Cl)c([N+](=O)[O-])c3)cs2)nc2ccccc21 (stereo not drawn)	-9	u	0%	u	-10%	13µM*
Cc1ccccc1NC(=S)N=Nc1c(O)n(C)c2ccc(S(=O)(=O)N3CCOCC3)cc12	-5	1%	u	0.79µM*	u	0.32µM*
Cc1nn(-c2ccccc2)c(C)c1/C=N/NC(=O)c1cc(-c2cccs2)[nH]n1	-21	29%	18µM*	-28%	0.65µM*	32%
Cc1ccc2[nH]c(C(=O)N/N=C/c3ccccc3O)c(C)c2c1	20	18%	u	6.3µM*	24%	1µM*
O=C(Cn1c(=O)cnc2ccccc21)Nc1cccc(S(=O)(=O)N2CCCCC2)c1	47	7%	u	x	-3%	x
O=C(Nc1nc2ccccc2[nH]1)c1ccc(S(=O)(=O)N2CCOCC2)cc1	23	u	4%	u	15%	11%
